SmPrx2 inh: Schistosoma Mansoni Peroxiredoxins (Prx2); Schistosoma mansoni peroxiredoxin 2 (Prx2); S. mansoni Prx2 activity coupled to TGR/GSH (TGR is thioredoxin glutathione reductase), NADPH fluorescence loss, qHTS; Potency, µM; hit rate 0.07% among 65,000; AID 448, 2006
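Purified S. mansoni TGR and Prx2 in pH 7.4 phosphate buffer with EDTA and Tween-20 were preincubated with compounds for 15 min. Further NADPH/GSH was added, then a 2.5 mM H2O2 aliquot initiated turnover, followed kinetically by NADPH fluorescence.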
Anthrax LT inh: qHTS Assay for Anthrax Lethal Toxin Internalization; hit rate 0.67% among 70,000; Cells, anthrax lethal toxin internalization, FRET ratio (460/530); Potency, µM (top dose mostly 40 µM), without a hit: at the highest dose activity change, negative = inhibition, usual class: inhibitors; AID 912, 2007; note: % is set by controls: 0 for no effect and ±100 for the full control effect; nearly all actives have a fitted effect of over 50% in size
AmpC nodet inh: Promiscuous and Specific Inhibitors of AmpC Beta-Lactamase (assay without detergent) | AmpC nitrocefin hydrolysis, absorbance 480 nm, no detergent | Potency, µM (top dose mostly 28.7 µM), inactives show top-dose activity change, negative = inhibition | hit rate 1.8% among 71,000 | AID 585, 2007; note: % of control where 0% means no effect
Target sequence (P00811 whole entry, looked up): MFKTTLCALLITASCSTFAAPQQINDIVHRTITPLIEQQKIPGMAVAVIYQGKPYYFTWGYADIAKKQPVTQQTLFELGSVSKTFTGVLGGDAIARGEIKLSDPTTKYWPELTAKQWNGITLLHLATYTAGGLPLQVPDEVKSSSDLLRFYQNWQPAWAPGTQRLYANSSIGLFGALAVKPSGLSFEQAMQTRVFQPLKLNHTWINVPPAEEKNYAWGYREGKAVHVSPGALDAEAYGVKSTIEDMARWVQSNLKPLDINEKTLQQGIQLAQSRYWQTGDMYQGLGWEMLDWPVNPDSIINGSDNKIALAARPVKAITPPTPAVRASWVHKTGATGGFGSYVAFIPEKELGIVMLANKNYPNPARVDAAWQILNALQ
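AmpC in 20 mM phosphate buffer pH 7.0 was preincubated 15 min at room temperature with compounds. Nitrocefin (800 uM stock) was then added and hydrolysis followed at 480 nm every 20 s for 4 min.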
AmpC inh det: Promiscuous and Specific Inhibitors of AmpC Beta-Lactamase (assay with detergent). P00811. Potency, µM (series often up to 28.7 µM), for inactives: top-dose activity change, negative = inhibition. purified AmpC, nitrocefin hydrolysis with detergent. hit rate 0.09% among 71,000; active = well fitted curve in the direction sought with a large enough effect; inconclusive = small, poorly fitted or top-dose-only effect; note: % is set by controls: 0 for no effect and ±100 for the full control effect
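E. coli AmpC (5.3 nM) in 20 mM phosphate pH 7.0 with 0.01% Triton X-100, preincubated 15 min RT with compound; nitrocefin (2 uL of 800 uM stock) hydrolysis followed by 480 nm absorbance every 20 s over 4 min.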
Numbers without * were called inactive; ? = inconclusive; . = not tested or not shown; ! = repeats disagree; [ ] = dose if it differs, or a comment. An excerpt weighted towards active compounds, which were near 2.6% of everything screened. Unless noted, calls come from the whole dose curve. Potency is the fitted concentration of half-maximal effect.

SMILES | SmPrx2 inh | Anthrax LT inh | AmpC nodet inh | AmpC inh det
Oc1ccc(Cl)cc1Cc1ccccc1 | . | ? | -19.2% | 4.0%
CC(Oc1ccc(Cl)cc1Cl)C(=O)Nc1ccncc1 (stereo not given) | >57 | 7.94µM* | 19.3% | -3.1%
O=S(=O)(NCCNC/C=C\c1ccc(Br)cc1)c1cccc2cnccc12 | . | ? | 20.4% | -5.0%
Cn1nc(-c2ccc(Cl)cc2)c2cc(C(=O)N3CCC(N4CCCCC4)CC3)sc21 | >57 | -7.1% | 43.5% | 15.5%
O=C(O)CC[C@@H](NC(=O)c1ccccc1C(=O)O)C(=O)O | >57 | 7.8% | 12.4% | -5.1%
CCC[C@H](Sc1nc(N)nc2nc[nH]c12)C(=O)O | >57 | -3.0%[8 µM] | -0.4%[5.75 µM] | -3.3%[5.75 µM]
CCOc1ccc(-n2c(Cc3cc(=O)[nH]c(=O)[nH]3)nnc2SCC)cc1 | >57 | -8.9% | 2.8% | 15.0%
O=C(O)C(C(=O)O)P(=S)(S)c1ccccc1 (stereo not given) | >57 | -1.5%[8 µM] | 8.2%[5.75 µM] | -1.8%[5.75 µM]
CN(C)c1oc(-c2ccccc2Cl)nc1S(=O)(=O)c1ccccc1 | >57 | -22.1% | 3.98µM*[single pt active] | 10.6%
CC(C)C(NS(=O)(=O)c1ccc2c(c1)oc(=O)n2C)C(=O)N1CCN(c2ccccc2F)CC1 (stereo not given) | >57 | ? | 3.98µM*[single pt active] | 15.4%
CCn1cc(C(=O)NCCCOC)c(=O)c2cc(S(=O)(=O)N(C)C)ccc21 | >57 | -1.3% | 3.16µM*[single pt active] | 12.7%
CN(C)[C@@H]1C(=O)C(C(N)=O)=C(O)[C@]2(O)C(=O)C3=C(O)c4c(O)cccc4[C@@](C)(O)[C@@H]3C[C@@H]12 | >57 | ? | -2.6% | -3.3%
O=c1cc(-c2ccccc2)oc2cc(O)cc(O)c12 | >57 | -4.9%[3.58 µM] | -12.1%[12.8 µM] | -1.0%[12.8 µM]
COCc1cc(C)nc(N2CCN(c3ccccc3)CC2)c1C#N | >57 | 10µM* | 10.4% | 17.4%
COc1ccc2c(c[n+](C)c3c4cc5c(cc4ccc23)OCO5)c1OC | >57 | 25.1µM* | 20.3% | -3.0%
CCCC1(CCC)C(=O)NC(=NCc2ccccc2)NC1=O | >57 | 12.6µM* | -9.9% | 0.5%
CCCn1c(OC)nc2c1c(=O)n(C)c(=O)n2C | >57 | 4.4% | 3.98µM*[single pt active] | 8.4%
COc1ccc(NC(=O)Nc2c(C)n(C)n(-c3ccccc3)c2=O)cc1 | >57 | -3.9% | 3.98µM*[single pt active] | 28.2%
COc1ccccc1-c1cc(C(=O)N2CCc3ccccc3C2)no1 | >57 | ? | 17.3% | 6.9%
COc1ccc(CCNC(=O)C2(C)CCC(=O)N2CCC(C)C)cc1OC (stereo not given) | >57 | -20.9% | 3.98µM*[single pt active] | 17.7%
O=C(NCCc1ccccc1)c1noc2c1CCc1ccccc1-2 | >57 | -10.8% | -24.5% | -4.6%
CC1=CC(C)(C)N(C(=O)CN2C(=O)c3ccccc3C2=O)c2ccccc21 | . | 6.31µM* | 47.4% | -3.9%
COc1ccc(CC(=O)Nc2cccc(-c3nnc(-c4ccccc4)o3)c2)cc1OC | >57 | 10µM* | 62.3% | -3.1%
CCCN1C(=O)c2cc(C(=O)NCc3ccc(OC)cc3)ccc2C1O (stereo not given) | >57 | 0.1% | 3.16µM*[single pt active] | 11.7%
CN(CCc1ccc(Cl)c(Cl)c1)[C@H]1CCCC[C@H]1N1CCCC1 | >57 | 25.1µM* | 42.1% | -5.9%
SMILES | SmPrx2 inh | Anthrax LT inh | AmpC nodet inh | AmpC inh det
CN(CCc1ccc(Cl)c(Cl)c1)CCN1CCCCCC1 | >57 | ? | 27.9% | -3.5%
O=C(Nc1ccccc1)c1ccc2nc(-c3ccco3)c(-c3ccco3)nc2c1 | >57 | ? | -3.3% | -6.7%
Cc1cc(/C=N/n2cnnc2)c(C)n1-c1ccc(OCc2ccc(F)cc2)cc1 | >57 | 12.6µM* | 99.4% | -2.8%
COc1ccc(C2CC(c3cccc(OC)c3)n3nc(N)nc3N2)cc1 (stereo not given) | >57 | -5.0% | 3.98µM*[single pt active] | 8.9%
COc1ccccc1N1CCN(CCCNC(=O)Nc2ccccc2)CC1 | >57 | . | 18.0% | -2.7%
O=C(O)C(Cl)(Cl)Br | . | -3.6% | -4.6% | 9.2%
Cc1ccccc1-c1nc(CS(=O)CC(=O)NCc2ccccc2)c(C)o1 (stereo not given) | >57 | -5.3% | 3.98µM*[single pt active] | 12.8%
Cc1ccc(-c2nc(CS(=O)CC(=O)NCc3ccccn3)c(C)o2)cc1 (stereo not given) | >57 | -9.2% | 3.98µM*[single pt active] | 12.4%
COc1ccc(N2CCN(C(=O)c3cc4c(-c5ccc(Cl)cc5)nn(C)c4s3)CC2)cc1 | >57 | ? | 3.98µM*[single pt active] | 11.6%
Cc1ccc(C2CC(c3cccc(Cl)c3)n3nc(N)nc3N2)cc1 (stereo not given) | >57 | -10.2% | 71.4% | 9.0%
CC(C)(C[C@@]1(C)NC(=O)NC1=O)OCc1ccccc1 | >57 | -2.5%[8 µM] | 0.7%[5.75 µM] | -1.4%[5.75 µM]
CC[C@H](C)[C@@H]1O[C@]2(CC[C@@H]1C)C[C@H]1C[C@H](CC=C(C)[C@@H](O[C@H]3C[C@H](OC)[C@H](O[C@H]4C[C@H](OC)[C@H](O)[C@H](C)O4)[C@H](C)O3)[C@@H](C)C=CC=C3CO[C@@H]4[C@@H](O)C(C)=C[C@H](C(=O)O1)[C@@]34O)O2 | ? | ? | 111.4% | -5.7%
CCOC(=O)c1ccccc1NC1c2ccccc2C(=O)N1c1ccc(C)cn1 (stereo not given) | >57 | ? | 3.98µM*[single pt active] | 13.4%
NCCNC(=S)S | >57 | ? | -3.9%[5.75 µM] | -4.5%[5.75 µM]
Cc1ccc(CNC(=O)CS(=O)Cc2nc(-c3ccccc3C)oc2C)cc1 (stereo not given) | >57 | ? | 94.2% | 11.7%
CC(C)(C)c1ccc(/C=C/C(=O)Nc2ccc3c(c2)OCCO3)cc1 | . | 3.98µM* | . | .
CCOC(=O)N1CCN(C(=O)CSc2nnc(Cn3c(=O)sc4ccccc43)n2C)CC1 | >57 | -1.9% | 3.98µM*[single pt active] | 12.3%
COc1cc(/C=C\C(=O)CC(=O)/C=C\c2ccc(O)c(OC)c2)ccc1O | >57 | ? | -9.4% | -2.4%
O=C(Nc1nc(-c2cccs2)cs1)c1ccc(S(=O)(=O)N2CCCC2)cc1 | >57 | ? | 12.6µM* | 2.0%
Cc1onc(-c2ccccc2Cl)c1C(=O)N[C@H]1C(=O)N2[C@H]1SC(C)(C)[C@H]2C(=O)O | >57 | 2.0%[3.58 µM] | 0.00158µM* | 0.002µM*
CC1(C)Cc2c(sc3nc(SCC(=O)N4CCOCC4)nc(N)c23)CO1 | >57 | 7.94µM* | 25.1% | -3.3%
Nc1nc2c(s1)CC(c1ccccc1)CC2 (stereo not given) | >57 | 3.7% | 7.94µM* | 7.7%
CCN1CCN(c2cc(C)c3cc(NC(=O)c4ccc5c(c4)OCO5)ccc3n2)CC1 | >57 | 10µM* | 60.4% | 10.6%
NC(=O)C/C=C\CC(N)=O | >57 | -12.3%[8 µM] | 0.7%[5.75 µM] | -3.5%[5.75 µM]
COc1cccc(-c2nc(CS(=O)CC(=O)NCc3ccccc3)c(C)o2)c1 (stereo not given) | >57 | -0.9% | 3.98µM*[single pt active] | 13.0%
O=C(Nc1ccc(Cl)cc1)N(Cc1cccs1)Cc1cccs1 | . | -20.8% | 5.01µM* | 1.8%
O=C(NCCN1C(=O)C2C3C=CC(C3)C2C1=O)Nc1ccc(Br)cc1 (stereo not given) | >57 | -13.4% | 3.98µM*[single pt active] | 13.5%
